Reference: publication PMC9911399, “Two distinct binding modes provide the RNA-binding protein RbFox with extraordinary sequence specificity”
Positions count from the first letter of the chain named. Over roughly 16,000 sequences, “ka relative to ugcaugu” has its median near 0.0091; the highest 2% begin near 0.032. The entries come from a sample that favours the highest values as a whole.

T1: RBFOX1 RRM (Homo sapiens, UniProt Q9NWB1 109-208)
T1 sequence: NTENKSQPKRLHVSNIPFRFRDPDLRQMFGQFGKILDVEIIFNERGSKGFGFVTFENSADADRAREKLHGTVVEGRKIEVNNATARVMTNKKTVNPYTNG

B1: GUUGUCC (DNA:RNA)
RNA: GGGAGACCGGAAUUCAGAUUGUCCGUUGUCCUUAAAUCCCGUCGUAGCCACCA
DNA 1: CAATCTGAATTCCGGTCTCCC
DNA 2: TGGTGGCTACGACGGGATT
B2: UGGCAGU (DNA:RNA)
RNA: GGGAGACCGGAAUUCAGAUUGUCCUGGCAGUUUAAAUCCCGUCGUAGCCACCA
DNA 1: CAATCTGAATTCCGGTCTCCC
DNA 2: TGGTGGCTACGACGGGATT
B3: CUGGCAG (DNA:RNA)
RNA: B1 RNA with G25C, U27G, U29C, C30A, C31G
DNA 1: CAATCTGAATTCCGGTCTCCC
DNA 2: TGGTGGCTACGACGGGATT
B4: UGGCACU (DNA:RNA)
RNA: B2 RNA with G30C
DNA 1: CAATCTGAATTCCGGTCTCCC
DNA 2: TGGTGGCTACGACGGGATT
B5: CUGGCAC (DNA:RNA)
RNA: B1 RNA with G25C, U27G, U29C, C30A
DNA 1: CAATCTGAATTCCGGTCTCCC
DNA 2: TGGTGGCTACGACGGGATT
B6: UGGGCAG (DNA:RNA)
RNA: B2 RNA with C28G, A29C, G30A, U31G
DNA 1: CAATCTGAATTCCGGTCTCCC
DNA 2: TGGTGGCTACGACGGGATT
B7: UGGGCAC (DNA:RNA)
RNA: B2 RNA with C28G, A29C, G30A, U31C
DNA 1: CAATCTGAATTCCGGTCTCCC
DNA 2: TGGTGGCTACGACGGGATT
B8: CCGCAGU (DNA:RNA)
RNA: B2 RNA with U25C, G26C
DNA 1: CAATCTGAATTCCGGTCTCCC
DNA 2: TGGTGGCTACGACGGGATT
B9: AACCGUA (DNA:RNA)
RNA: B2 RNA with U25A, G26A, G27C, A29G, G30U, U31A
DNA 1: CAATCTGAATTCCGGTCTCCC
DNA 2: TGGTGGCTACGACGGGATT
B10: CGCCCCG (DNA:RNA)
RNA: B2 RNA with U25C, G27C, A29C, G30C, U31G
DNA 1: CAATCTGAATTCCGGTCTCCC
DNA 2: TGGTGGCTACGACGGGATT
B11: UUGCACU (DNA:RNA)
RNA: B2 RNA with G26U, G30C
DNA 1: CAATCTGAATTCCGGTCTCCC
DNA 2: TGGTGGCTACGACGGGATT
B12: GGGAUAU (DNA:RNA)
RNA: B2 RNA with U25G, C28A, A29U, G30A
DNA 1: CAATCTGAATTCCGGTCTCCC
DNA 2: TGGTGGCTACGACGGGATT
B13: UAAGUGG (DNA:RNA)
RNA: B1 RNA with G25U, U26A, U27A, C30G, C31G
DNA 1: CAATCTGAATTCCGGTCTCCC
DNA 2: TGGTGGCTACGACGGGATT
B14: GUUAAGA (DNA:RNA)
RNA: B1 RNA with G28A, U29A, C30G, C31A
DNA 1: CAATCTGAATTCCGGTCTCCC
DNA 2: TGGTGGCTACGACGGGATT
B15: CUGGUCU (DNA:RNA)
RNA: B1 RNA with G25C, U27G, C31U
DNA 1: CAATCTGAATTCCGGTCTCCC
DNA 2: TGGTGGCTACGACGGGATT
B16: GUGGGUC (DNA:RNA)
RNA: B1 RNA with U27G, U29G, C30U
DNA 1: CAATCTGAATTCCGGTCTCCC
DNA 2: TGGTGGCTACGACGGGATT
B17: UGGGGUC (DNA:RNA)
RNA: B2 RNA with C28G, A29G, G30U, U31C
DNA 1: CAATCTGAATTCCGGTCTCCC
DNA 2: TGGTGGCTACGACGGGATT
B18: UGGGUCU (DNA:RNA)
RNA: B2 RNA with C28G, A29U, G30C
DNA 1: CAATCTGAATTCCGGTCTCCC
DNA 2: TGGTGGCTACGACGGGATT
B19: CUGGGUC (DNA:RNA)
RNA: B1 RNA with G25C, U27G, U29G, C30U
DNA 1: CAATCTGAATTCCGGTCTCCC
DNA 2: TGGTGGCTACGACGGGATT
B20: UGGUCUU (DNA:RNA)
RNA: B2 RNA with C28U, A29C, G30U
DNA 1: CAATCTGAATTCCGGTCTCCC
DNA 2: TGGTGGCTACGACGGGATT
B21: CAUUGUG (DNA:RNA)
RNA: B1 RNA with G25C, U26A, G28U, U29G, C30U, C31G
DNA 1: CAATCTGAATTCCGGTCTCCC
DNA 2: TGGTGGCTACGACGGGATT
B22: GGUCGAG (DNA:RNA)
RNA: B1 RNA with U26G, G28C, U29G, C30A, C31G
DNA 1: CAATCTGAATTCCGGTCTCCC
DNA 2: TGGTGGCTACGACGGGATT
B23: AGGUCCC (DNA:RNA)
RNA: B1 RNA with G25A, U26G, U27G, G28U, U29C
DNA 1: CAATCTGAATTCCGGTCTCCC
DNA 2: TGGTGGCTACGACGGGATT
B24: UGCUGUG (DNA:RNA)
RNA: B2 RNA with G27C, C28U, A29G, G30U, U31G
DNA 1: CAATCTGAATTCCGGTCTCCC
DNA 2: TGGTGGCTACGACGGGATT
B25: UGUGUGU (DNA:RNA)
RNA: B2 RNA with G27U, C28G, A29U
DNA 1: CAATCTGAATTCCGGTCTCCC
DNA 2: TGGTGGCTACGACGGGATT
B26: UGUUUGA (DNA:RNA)
RNA: B2 RNA with G27U, C28U, A29U, U31A
DNA 1: CAATCTGAATTCCGGTCTCCC
DNA 2: TGGTGGCTACGACGGGATT
B27: CCUGCUG (DNA:RNA)
RNA: B1 RNA with G25C, U26C, U29C, C30U, C31G
DNA 1: CAATCTGAATTCCGGTCTCCC
DNA 2: TGGTGGCTACGACGGGATT
B28: UGUUUUU (DNA:RNA)
RNA: B2 RNA with G27U, C28U, A29U, G30U
DNA 1: CAATCTGAATTCCGGTCTCCC
DNA 2: TGGTGGCTACGACGGGATT
B29: UGUCGUU (DNA:RNA)
RNA: B2 RNA with G27U, A29G, G30U
DNA 1: CAATCTGAATTCCGGTCTCCC
DNA 2: TGGTGGCTACGACGGGATT
B30: UGUGUUU (DNA:RNA)
RNA: B1 RNA with G25U, U26G, C30U, C31U
DNA 1: CAATCTGAATTCCGGTCTCCC
DNA 2: TGGTGGCTACGACGGGATT
B31: CGUUUGA (DNA:RNA)
RNA: B1 RNA with G25C, U26G, G28U, C30G, C31A
DNA 1: CAATCTGAATTCCGGTCTCCC
DNA 2: TGGTGGCTACGACGGGATT
B32: UGUGUUG (DNA:RNA)
RNA: B1 RNA with G25U, U26G, C30U, C31G
DNA 1: CAATCTGAATTCCGGTCTCCC
DNA 2: TGGTGGCTACGACGGGATT
B33: CUGUGUU (DNA:RNA)
RNA: B2 RNA with U25C, G26U, C28U, A29G, G30U
DNA 1: CAATCTGAATTCCGGTCTCCC
DNA 2: TGGTGGCTACGACGGGATT
B34: UGUUUGU (DNA:RNA)
RNA: B2 RNA with G27U, C28U, A29U
DNA 1: CAATCTGAATTCCGGTCTCCC
DNA 2: TGGTGGCTACGACGGGATT
B35: UGUUAAA (DNA:RNA)
RNA: B2 RNA with G27U, C28U, G30A, U31A
DNA 1: CAATCTGAATTCCGGTCTCCC
DNA 2: TGGTGGCTACGACGGGATT

biological target: T1, RBFOX1 RRM; assay: EMSA; HiTS-Eq, 1 nM pool, 10 min; buffer printed only for the single-RNA assays: 10 mM Tris pH 7.5, 150 mM NaCl, 3.4 mM EDTA, 0.001% NP-40, 30 C; settings: tags: His6 N-terminal (pET28a); label: 5' 32P
Procedure, shortened: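 A pool of RNA with 7 randomized nucleotides, 5′-radiolabelled and with DNA-annealed flanks, was equilibrated at 1 nM for 10 min in 50 µL with purified RbFox RRM, wild type or mutant, across increasing protein concentrations. Free RNA was separated by 8% native PAGE, excised, reverse-transcribed, barcoded by PCR and sequenced. Relative association constants were obtained from read-count changes of each RNA species versus the control reaction and normalised to the cognate motif.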

Row | Binder | binding signal
1 | B1 | 0.0202 KA relative to UGCAUGU
2 | B2 | 0.0192 KA relative to UGCAUGU
3 | B3 | 0.0227 KA relative to UGCAUGU
4 | B4 | 0.0174 KA relative to UGCAUGU
5 | B5 | 0.0183 KA relative to UGCAUGU
6 | B6 | 0.0337 KA relative to UGCAUGU
7 | B7 | 0.0337 KA relative to UGCAUGU
8 | B8 | 0.00716 KA relative to UGCAUGU
9 | B9 | 0.00191 KA relative to UGCAUGU
10 | B10 | 0.007 KA relative to UGCAUGU
11 | B11 | 0.021 KA relative to UGCAUGU
12 | B12 | 0.0263 KA relative to UGCAUGU
13 | B13 | 0.00934 KA relative to UGCAUGU
14 | B14 | 0.012 KA relative to UGCAUGU
15 | B15 | 0.0225 KA relative to UGCAUGU
16 | B16 | 0.0192 KA relative to UGCAUGU
17 | B17 | 0.0387 KA relative to UGCAUGU
18 | B18 | 0.0375 KA relative to UGCAUGU

Row | Binder | binding signal
19 | B19 | 0.0291 KA relative to UGCAUGU
20 | B20 | 0.0179 KA relative to UGCAUGU
21 | B21 | 0.0157 KA relative to UGCAUGU
22 | B22 | 0.0142 KA relative to UGCAUGU
23 | B23 | 0.00339 KA relative to UGCAUGU
24 | B24 | 0.0347 KA relative to UGCAUGU
25 | B25 | 0.0346 KA relative to UGCAUGU
26 | B26 | 0.0341 KA relative to UGCAUGU
27 | B27 | 0.0192 KA relative to UGCAUGU
28 | B28 | 0.0221 KA relative to UGCAUGU
29 | B29 | 0.021 KA relative to UGCAUGU
30 | B30 | 0.0186 KA relative to UGCAUGU
31 | B31 | 0.0182 KA relative to UGCAUGU
32 | B32 | 0.0299 KA relative to UGCAUGU
33 | B33 | 0.0207 KA relative to UGCAUGU
34 | B34 | 0.0434 KA relative to UGCAUGU
35 | B35 | 0.0109 KA relative to UGCAUGU
